The values that follow come from PubChem BioAssay AID720511 (Broad Institute, 2013).

The campaign covered roughly 350,000 compounds. About 1,300 (0.37%) were called active. The full list was thinned out, with actives kept by preference. Unmarked numbers belong to inactive results.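 How the source made its calls: active means mean added fluorescence quench of at least 8% versus neutral control, with both replicates also reaching 8%; inconclusive means only one of the mean or replicate conditions met; inactive means mean below 8% and not both replicates reaching 8%.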

This test in a line: F508del CFTR correction, initial screen, CFBE line, single point (AID 720511).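 Further: cells transiently co-express mutant CFTR-F508del with the halide-sensitive YFP; corrector assay measuring rescue of mutant channel to the surface after 24 h compound exposure.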 The following applies: CFBE cells, YFP halide quenching, at 7.58 µM, active compounds read high, % fluorescence drop versus neutral controls, stimulated with forskolin plus potentiator P3.
Consider `C#Cc1cc(N2CCN(C(=O)c3ccoc3)CC2)n2nc(-c3cccc(Cl)c3)cc2n1`, for which the activity (quench increase) is 8.96% (active).

For `C[C@@H]1CCCCO[C@@H](CN(C)C(=O)Cc2ccccc2)[C@H](C)CN([C@@H](C)CO)C(=O)c2cc(NC(=O)Nc3ccc(F)cc3)ccc2O1`, the activity (quench increase) was -1.42%.

Regarding `CCOC(=O)c1c(NC(=O)C2CC=CCC2C(=O)O)sc(C)c1CC` (centres undefined), the activity (quench increase) is 0.585%.

Consider `O=C1c2cccc3c([N+](=O)[O-])ccc(c23)C(=O)N1CC1CCCO1` (centres undefined), for which the activity (quench increase) was 0.491%.

As to `CCCn1nc(C(=O)Nc2ccc3nc(C)sc3c2)c2ccccc2c1=O`, the activity (quench increase) is -0.539%.

Take `O=C(C[C@H]1C=C[C@@H](NC(=O)NC2CCCCC2)[C@@H](CO)O1)NCc1ccc(Cl)cc1`: the activity (quench increase) is 0.0755%.

Regarding `CCCNC(=O)Nc1ccc2c(c1)C(=O)N(C)C[C@H](OC)[C@H](C)CN(Cc1cccnc1)[C@@H](C)CO2`, the activity (quench increase) was -2.17%.

`C[C@@H]1CCCCO[C@@H](CN(C)S(=O)(=O)c2ccccc2)[C@H](C)CN([C@H](C)CO)C(=O)c2cc(NC(=O)Nc3ccc4c(c3)OCO4)ccc2O1`: the activity (quench increase) is 0.334%.

As for `CCOC(=O)N1CCN(S(=O)(=O)c2ccc(Br)cc2)CC1`, the activity (quench increase) is -1.86%.

With `CCCC#Cc1ccc2c(c1)O[C@@H](CN(C)CC1CC1)[C@@H](C)CN([C@H](C)CO)S2(=O)=O`, the activity (quench increase) is 2.53%.

As to `CC(C)(C)C(=O)OCc1nc(-c2ccc(O)c(O)c2)cs1`, the activity (quench increase) was 8.8% (active).

On to `COc1ccc2c3c(n(C)c2c1)[C@@H](CO)N(CC1CC1)CC31CCN(C(=O)c2cccc(F)c2)CC1`, for which the activity (quench increase) was -0.0985%.

For the molecule `CN1C(=O)c2cc(NC(=O)Nc3ccccc3Cl)ccc2OC[C@H]2O[C@@H](CC(=O)O)CC[C@H]21`, the activity (quench increase) is 2.42%.

As for `Cc1c(CCC(=O)O)c(=O)oc2cc(OCc3ccc(Br)cc3)ccc12`, the activity (quench increase) is 0.947%.

As to `CO[C@@H](CN(C)S(=O)(=O)c1ccccc1)[C@H](C)CN(Cc1ccccc1Cl)[C@H](C)CO`, the activity (quench increase) is -3.7%.

Take `O=C(CN1CCOCC1)Nc1cccc([N+](=O)[O-])c1`: the activity (quench increase) is -2.49%.

`COc1ccccc1-c1cc2nc(NCc3cccc(Cl)c3)ccn2n1`: the activity (quench increase) was 0.85%.

Turning to `C[C@H]1CN([C@@H](C)CO)C(=O)c2cccc(NS(=O)(=O)c3cccs3)c2O[C@H]1CN(C)Cc1ccc(C(=O)Nc2ccccc2N)cc1`, the activity (quench increase) is 0.531%.

As for `O=C(COC(=O)c1ccc(F)cc1)NCC1COc2ccccc2O1` (centres undefined), the activity (quench increase) is -0.696%.

For the molecule `CCCNC(=O)N1CC2(CN(C(=O)c3cnccn3)C2)c2c([nH]c3cc(OC)ccc23)[C@@H]1CO`, the activity (quench increase) was -0.147%.

With `COc1cccc(-c2ccc3c(c2)[C@H]2[C@H](CCN2C(=O)c2ccc(F)cc2)[C@@H](CO)N3)c1`, the activity (quench increase) is 1.42%.

Take `O=C(NCCC1CCCCN1S(=O)(=O)c1ccc(F)cc1)C(=O)NC1CC1` (centres undefined): the activity (quench increase) is 3.1%.

For `CCOc1ccc(NC(=O)c2ccc(NC(=O)CN3C(=O)C(=O)N(CC(C)C)C3=O)cc2)cc1`, the activity (quench increase) was 9.37% (active).

With `NS(=O)(=O)c1cc(Cl)c(Cl)c(S(N)(=O)=O)c1`, the activity (quench increase) is 9.04% (active).

For `CS(=O)(=O)Nc1ccc2c(c1)[C@H]1C[C@H](CC(=O)NCc3ccc(Oc4ccccc4)cc3)O[C@H](CO)[C@H]1O2`, the activity (quench increase) is 4.1%.

In the case of `COCC(=O)Nc1ccc2c(c1)OC[C@@H](C)N(CCc1ccccc1)C[C@H](C)[C@@H](OC)CN(C)C2=O`, the activity (quench increase) was -4.64%.

With `Cc1ccc(S(=O)(=O)Nc2ccc3c(c2)C(=O)N([C@H](C)CO)C[C@@H](C)[C@H](CN(C)C(=O)Nc2ccc(C(F)(F)F)cc2)OCCCC[C@H](C)O3)cc1`, the activity (quench increase) was -0.228%.

Consider `COc1ccc2c3c(n(C)c2c1)[C@H](CO)N(S(=O)(=O)c1ccc(C)cc1)CC31CN(C(=O)c2ccccn2)C1`, for which the activity (quench increase) was 1.98%.

`CC(=O)N(C)C[C@H]1Oc2ncc(C#Cc3ccccn3)cc2C(=O)N([C@H](C)CO)C[C@@H]1C`: the activity (quench increase) is 0.118%.

For the molecule `CCCNC(=O)[C@@H]1[C@@H](CO)[C@@H]2Cn3c(ccc(C4=CCCCC4)c3=O)[C@H]1N2CCC`, the activity (quench increase) was 0.001%.

In the case of `COc1ccc(NC(=O)C2(C)Cc3c(-c4cccc(NC(C)=O)c4)ccnc3O2)cc1` (centres undefined), the activity (quench increase) was 9.41% (active).

For `S=c1[nH]nc(-c2ccc(Cl)cc2)n1CC1CCCO1` (centres undefined), the activity (quench increase) was -0.339%.

Take `COc1ccc(-c2cc(C(=O)N/N=C/c3cccnc3)c3ccccc3n2)c(OC)c1`: the activity (quench increase) was -13%.

Consider `C[C@H]1CCCCO[C@@H](CN(C)Cc2ccccc2)[C@@H](C)CN([C@@H](C)CO)C(=O)c2cc(NC(=O)CCCN(C)C)ccc2O1`, for which the activity (quench increase) was -1.18%.

On to `COc1cccc(S(=O)(=O)N[C@H]2C=C[C@@H](CC(=O)NCc3ccc(F)cc3)O[C@@H]2CO)c1`, for which the activity (quench increase) is -1.9%.

In the case of `CCC(=O)c1ccc(OCC(=O)OCC(=O)N2CCc3ccccc3C2)cc1`, the activity (quench increase) is 33.2% (active).

Consider `Cc1ccc(S(=O)(=O)N[C@H]2CC[C@@H](CC(=O)N3CCc4ccccc4C3)O[C@H]2CO)cc1`, for which the activity (quench increase) was -3.27%.

With `Cc1c(CCC(=O)O)c(=O)oc2c(C)c(OCc3ccccc3Cl)ccc12`, the activity (quench increase) is 9.04% (active).

With `COc1ccc(NC(=O)C2Cc3c(-c4ccc(Cl)cc4)ccnc3O2)cc1` (centres undefined), the activity (quench increase) is -2.37%.

Regarding `O=C(c1[nH]ncc1-c1ccc(Cl)cc1)C1CO1` (centres undefined), the activity (quench increase) was 9.82% (active).

With `C=CCNc1nc(Nc2ccc(Cl)cc2)nc(OC)n1`, the activity (quench increase) is 1.27%.

Turning to `C/C=C/c1cnc2c(c1)C(=O)N([C@@H](C)CO)C[C@@H](C)[C@@H](CN(C)S(=O)(=O)c1ccccc1F)O2`, the activity (quench increase) was -0.914%.

On to `COc1cccc(-c2ccc3c(c2)O[C@@H](CN(C)Cc2ccncc2)[C@H](C)CN([C@H](C)CO)S3(=O)=O)c1`, for which the activity (quench increase) was 3.64%.

`O=C(C1CC1)N1CC(=O)N2[C@H](CO)[C@@H](c3ccc(-c4ccccc4F)cc3)[C@@H]2C1`: the activity (quench increase) was 11.5% (active).

Consider `O=C(C[C@@H]1C=C[C@@H](NS(=O)(=O)c2ccccc2)[C@@H](CO)O1)NCc1ccccc1F`, for which the activity (quench increase) is -1.3%.

Regarding `C[C@H](CO)N1C[C@H](C)[C@@H](CN(C)Cc2ccc(Cl)c(Cl)c2)Oc2ccc(NC(=O)Nc3ccc(C(F)(F)F)cc3)cc2CC1=O`, the activity (quench increase) was 12.6% (active).

As to `Oc1cccc(/C=N/Nc2ccc(Cl)nn2)c1O`, the activity (quench increase) was 13.3% (active).

Regarding `CCCNC(=O)[C@@H]1[C@@H](CO)[C@@H]2Cn3c(ccc(/C=C/c4ccccc4)c3=O)[C@H]1N2CCC`, the activity (quench increase) was 3.14%.

Turning to `COc1ccc(-c2c(C)cc3oc(=O)cc(-c4ccccc4)c3c2C)cc1OC`, the activity (quench increase) is 9.4% (active).

`COCC#Cc1ccc([C@@H]2[C@@H](CO)N3CCCCN(C(=O)NC4CCCC4)C[C@H]23)cc1`: the activity (quench increase) was -0.841%.

As to `Cc1ccc(S(=O)(=O)N2C[C@H](O)COC[C@H]3O[C@H](CC(=O)N[C@H]4CCN(Cc5ccccc5)C4)CC[C@@H]32)cc1`, the activity (quench increase) was 0.736%.

As to `O=C(NCC[C@H]1CC[C@H](NC(=O)C2CC2)[C@@H](CO)O1)c1ccc(F)cc1`, the activity (quench increase) is 1.43%.

Take `C[C@@H]1CN([C@@H](C)CO)S(=O)(=O)c2ccc(C#CCN(C)C)cc2O[C@@H]1CN(C)C(=O)CC1CC1`: the activity (quench increase) is 0.474%.

For `CCN(CC)CCCNC(=O)c1cc2c(=O)[nH]c3ccc(C)cc3c2s1`, the activity (quench increase) is 4.04%.

For the molecule `C[C@H]1CN([C@@H](C)CO)C(=O)c2cccc(NC(=O)Nc3ccc(C(F)(F)F)cc3)c2O[C@H]1CN(C)C(=O)NC1CCCCC1`, the activity (quench increase) is 8.85% (active).

On to `COc1ccc(/C=N/N=C2/C(=O)Nc3ccccc32)cc1O`, for which the activity (quench increase) was -1.27%.

With `CCC1CCC2(CC1)NC(=O)N(CC(=O)Nc1ccc(OC)cc1)C2=O` (centres undefined), the activity (quench increase) was 4.71%.

Consider `COc1ccc(NC(=O)C2(C)Cc3c(-c4ccc(C(N)=O)cc4)ccnc3O2)cc1` (centres undefined), for which the activity (quench increase) is -0.667%.

Consider `CCCN(C)C[C@@H]1Oc2ncc(-c3ccccc3F)cc2C(=O)N([C@@H](C)CO)C[C@@H]1C`, for which the activity (quench increase) was -1.56%.

Consider `CC(=O)Nc1cccc(-c2ccnc3c2CC(C)(C(=O)NCc2ccco2)O3)c1` (centres undefined), for which the activity (quench increase) is 7.38%.

With `O=C1Nc2ccccc2C1=NN=Cc1ccco1`, the activity (quench increase) was -2.93%.

Take `C/C=C/c1ccc2c(c1)O[C@@H](CN(C)C(=O)c1ccccn1)[C@H](C)CN([C@@H](C)CO)S2(=O)=O`: the activity (quench increase) is -2.18%.

For `COCC(=O)N(C)C[C@@H]1Oc2ncc(C#C[C@H](C)O)cc2C(=O)N([C@@H](C)CO)C[C@@H]1C`, the activity (quench increase) is 1.42%.

For the molecule `Cc1ccccc1-c1ccc2c(c1)O[C@H](CN(C)C)[C@@H](C)CN([C@H](C)CO)S2(=O)=O`, the activity (quench increase) is 0.748%.

Take `COc1ccc(NC(=O)C2(C)Cc3c(-c4cccc(NC(C)=O)c4)ccnc3O2)cc1OC` (centres undefined): the activity (quench increase) is -0.498%.

Consider `Cc1ccc(Cl)c(OCC(=O)N2CCc3ccccc3C2)c1`, for which the activity (quench increase) is 0.464%.

As to `O=C(C1CCC1)N1CC(=O)N2[C@H](C1)[C@@H](c1ccc(-c3ccccc3F)cc1)[C@@H]2CO`, the activity (quench increase) is 1.31%.

With `Cc1c(C(=O)NC(C)C2CC3CCC2C3)cccc1[N+](=O)[O-]` (centres undefined), the activity (quench increase) is -0.675%.

Regarding `CN(C)CCNC(=O)c1ccc(Cl)c2cc3ccccc3nc12`, the activity (quench increase) was 12.3% (active).

For the molecule `COc1ccc(NC(=O)Nc2ccc3c(c2)[C@H]2C[C@H](CC(=O)NC4CCCC4)O[C@H](CO)[C@H]2O3)cc1`, the activity (quench increase) was 2.1%.

For `CCc1cc(-c2nnn(CCC3COCCO3)c2CC)ccc1-c1cn(Cc2ccc3ccccc3c2)nn1` (centres undefined), the activity (quench increase) was 8.99% (active).

Consider `Cc1noc(C)c1NC(=O)Nc1ccc2c(c1)CC(=O)N([C@@H](C)CO)C[C@H](C)[C@@H](CN(C)CC1CCCCC1)O2`, for which the activity (quench increase) was 0.161%.

As for `NS(=O)(=O)c1ccc(NC(=S)Nc2ccc(Br)c(Cl)c2)cc1`, the activity (quench increase) is 1.17%.

As to `CO[C@H]1CN(C)C(=O)c2ccc(NC(=O)c3cccc(F)c3)cc2OC[C@H](C)N(CC2CC2)C[C@@H]1C`, the activity (quench increase) is -0.247%.
